Where “and” joins values, the source holds several entries; their conditions need not be identical. Equal entries are not always repeated. In all, about 330,000 compounds went through this assay and about 650 (0.2%) were called active. Rule as the data show it: active = inhibition above about 50%; inactive = the rest. The entries come from a sample that favours actives as a whole.
Biological target: Integrin alpha-4 (Homo sapiens) (UniProt P13612)
Experiment: VLA-4 integrin binding inhibitors – MLPCN library, flow cytometry, VLA-4 expressing cells, VLA-4 allosteric modulator project, primary screen (AID 2557)
Settings: ligand binding flow cytometry, active compounds read high, about 7 µM as worked out from the volumes in the protocol

Integrin alpha-4 (Homo sapiens), sequence (P13612 whole entry, looked up): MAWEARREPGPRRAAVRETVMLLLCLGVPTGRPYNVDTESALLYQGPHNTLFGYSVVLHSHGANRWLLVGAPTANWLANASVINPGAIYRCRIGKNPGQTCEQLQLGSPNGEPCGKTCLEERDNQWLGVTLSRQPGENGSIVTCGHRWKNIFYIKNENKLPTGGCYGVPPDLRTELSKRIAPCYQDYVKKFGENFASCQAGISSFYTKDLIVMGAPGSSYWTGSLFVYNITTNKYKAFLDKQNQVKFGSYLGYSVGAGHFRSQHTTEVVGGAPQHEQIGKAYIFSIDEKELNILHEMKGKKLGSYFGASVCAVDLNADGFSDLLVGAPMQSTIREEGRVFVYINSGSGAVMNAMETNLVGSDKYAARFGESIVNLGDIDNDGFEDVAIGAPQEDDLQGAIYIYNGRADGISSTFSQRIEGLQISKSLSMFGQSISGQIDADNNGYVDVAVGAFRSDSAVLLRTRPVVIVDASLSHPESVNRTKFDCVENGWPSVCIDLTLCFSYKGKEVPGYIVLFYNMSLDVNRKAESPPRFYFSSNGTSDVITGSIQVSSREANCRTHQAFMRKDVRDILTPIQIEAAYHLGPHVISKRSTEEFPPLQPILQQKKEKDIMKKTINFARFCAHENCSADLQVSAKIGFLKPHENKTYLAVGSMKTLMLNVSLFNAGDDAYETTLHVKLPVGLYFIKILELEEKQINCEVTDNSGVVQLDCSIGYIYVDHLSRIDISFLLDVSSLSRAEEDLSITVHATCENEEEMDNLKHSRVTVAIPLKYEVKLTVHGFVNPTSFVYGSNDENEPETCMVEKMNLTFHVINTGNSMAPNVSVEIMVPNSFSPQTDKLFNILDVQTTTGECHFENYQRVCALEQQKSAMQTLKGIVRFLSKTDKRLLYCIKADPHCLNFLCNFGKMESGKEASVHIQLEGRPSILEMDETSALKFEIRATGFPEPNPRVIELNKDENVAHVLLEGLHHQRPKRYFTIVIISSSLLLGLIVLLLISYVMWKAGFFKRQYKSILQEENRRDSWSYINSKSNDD

SMILES	inhibition
CCOC(=O)CC1=C(C(=O)OCC)C2(C(=O)N1)C(C(=O)OC)=C(N)Oc1ccccc12 (stereo not given)	-7.95% (inactive)
CCOC(=O)C1=C(C)OC(N)=C(C(=O)OC)C12C(=O)Nc1ccc(Br)cc12 (stereo not given)	15.8% (inactive)
CN(C)C(=O)Oc1cc(OC(=O)N(C)C)cc(C(O)CNC(C)(C)C)c1 (stereo not given)	-22.5% (inactive) and -5.62% (inactive)
O=c1c2ccccc2nc(-c2ccc(Cl)cc2Cl)n1-c1ccncc1	62.6% (active)
Cc1nc2ccccc2c(=O)n1-c1ccc(Cl)cc1Cl	24.4% (inactive)
Cn1c(O)c(C(=Nc2ccc(F)cc2)c2ccccc2)c(=O)n(C)c1=O	5.63% (inactive)
C=CCN1C(=O)C2(C(C(=O)OCC)=C(N)Oc3c2c(=O)oc2ccccc32)c2ccccc21 (stereo not given)	59.3% (active)
CCc1nnc(NS(=O)(=O)c2ccc(N=Cc3c(O)n(-c4ccccc4)c(=O)[nH]c3=O)cc2)s1	-0.39% (inactive)
COc1ccc(-n2c(-c3ccccc3)nc3ccccc3c2=O)cc1	-3.5% (inactive)
C=CCn1c(O)c(/C=N/N2CCOCC2)c(=O)[nH]c1=S	7.33% (inactive)
